Compound activity deposited in PubChem by several laboratories.
Hits are enriched below; roughly 0.93% of the tested compounds scored in any of these assays.
HIF activator: HIF pathway transcriptional activation. U2OS HRE-luciferase reporter, luminescence; normalized: DMSO 0%, desferrioxamine 100%. activation, % at 7.5 µM (by protocol). actives 0.32% (n = 300,000). AID 1910;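 active = mean activation of at least 10% of the iron chelator positive control signal, with at least half of replicates also reaching 10%; inconclusive = mean and replicate majority disagree about reaching 10%; inactive = mean and most replicates under 10%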
CFTR F508del cor: correctors of CFTR F508del function in bronchial epithelial cells | actives 0.36% (n = 350,000) | activity (quench increase), % at 7.58 µM | CFBE cells, YFP halide quenching; stimulated with forskolin plus potentiator P3; % fluorescence drop versus neutral controls;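 active = mean added fluorescence quench of at least 8% versus neutral control, with both replicates also reaching 8%; inconclusive = only one of the mean or replicate conditions met; inactive = mean below 8% and not both replicates reaching 8%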;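 also: cells transiently co-express mutant CFTR-F508del with the halide-sensitive YFP; corrector assay measuring rescue of mutant channel to the surface after 24 h compound exposure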
Jurkat NFkB inh: lowers PMA/ionomycin-induced NF-kB signal in Jurkat cells; PMA/ionomycin-induced NF-kB luciferase reporter, luminescence; inhibition, % at 4 µM; actives 0.53% (n = 330,000); in the data active = inhibition above about 50%
697 NFkB inh: lowers PMA/ionomycin-induced NF-kB signal in 697 B cells | 697 B-cell NF-kB luciferase reporter, 16 h | inhibition, % at 4 µM | actives 0.33% (n = 330,000); in the data active = inhibition above about 35%
Jurkat NFkB conf: lowers PMA/ionomycin-induced NF-kB signal in Jurkat cells | inhibition, % at 4 µM | actives 27% (n = 2,700) | shares compounds with Jurkat NFkB inh | Jurkat NF-kB luciferase, 16 h | AID 435020;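 active = inhibition reaching about 45% at 4 µM in either replicate, limit read from the data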;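 also: plate controls were PMA/ionomycin stimulated DMSO wells for no effect and unstimulated DMSO wells for full effect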
* marks the source's active call; other numbers are inactive results; ? = inconclusive; . = no result shown.

SMILES	HIF activator	CFTR F508del cor	Jurkat NFkB inh	697 NFkB inh	Jurkat NFkB conf
CC(C)c1ccc(-n2nc3ccc(N)cc3n2)cc1	5	-4	-169	-95	-41
C[C@H]1CN([C@@H](C)CO)C(=O)Cc2cc(NC(=O)Nc3ccc(F)cc3)ccc2O[C@H]1CN(C)Cc1ccc(C(=O)Nc2ccccc2N)cc1	.	-2	.	.	.
CCN(CC)c1ccc(N=Cc2ccc(N(CC)CC)cc2O)cc1	0	.	-6	-6	.
COc1cccc(N2CCN(C(=O)c3cn(Cc4ccccc4)nc3-c3cccnc3)CC2)c1	.	15*	61*	-45	40
COc1ccccc1CNC(=O)c1csc(Cc2ccc(Cl)cc2)n1	0	.	71*	0	18
O=C1O[C@@H](c2ccccc2)[C@@H](c2ccccc2)N2[C@@H](c3ccc(OCCO)cc3)[C@]3(C(=O)Nc4ccc(C#CC5=CCCCC5)cc43)[C@@H](C(=O)NC[C@H](O)c3ccccc3)[C@H]12	.	-8	.	.	.
COc1cc(C(=O)N(Cc2cc3cc(C)ccc3[nH]c2=O)CC2CCCO2)cc(OC)c1OC (stereo not drawn)	0	.	-7	-2	.
COc1nc(C)ccc1-c1noc(-c2ccco2)n1	1	.	-171	-158	-105
COc1cccc2sc(Nc3nc(-c4ccccn4)cs3)nc12	94*	.	98*	-132	32
COc1ccc(C2=NOC(C(=O)NCc3ccccc3)C2)cc1 (stereo not drawn)	2	11*	64*	-92	14
CN1C(=O)C2(Oc3ccccc3C3CC(c4ccccc4)=NN32)c2ccccc21 (stereo not drawn)	2	.	-75	-61	.
c1ccc2nc(-c3ccc4c(c3)OCO4)ccc2c1	1	0	-157	-203	-84
CC(C)C(=O)N[C@H]1CCC2C3CC=C4C[C@@H](O)CC[C@]4(C)C3CC[C@@]21C (stereo partly drawn)	.	-2	4	-5	.
COc1ccc(NC(=O)/C(Cl)=C(/Cl)S(=O)Cc2ccc(Cl)cc2)cn1 (stereo not drawn)	.	-6	101*	-185	99*
O=C(Nc1ccc(-c2nc3cccnc3s2)cc1)c1cccnc1Cl	1	4	-166	-237	-96
Cc1cc(C(=O)CN2C(=O)C3CC=CCC3C2=O)c(C)n1-c1ccccc1 (stereo not drawn)	1	.	-174	-199	-61
Nc1nc(Nc2ccccc2)nc2ccccc12	2	.	-112	-145	.
N#CC1=C(N)OC2=C(CCc3ccccc32)C1c1ccccc1 (stereo not drawn)	0	.	76*	-37	8
COc1ccccc1NC(=O)Nc1ccc2c(c1)C(=O)N(C)C[C@H](OC)[C@H](C)CN[C@@H](C)CO2	.	3	.	.	.
C[C@@H]1CN([C@H](C)CO)S(=O)(=O)c2ccc(/C=C/c3ccccc3)cc2O[C@H]1CN(C)C(=O)Nc1ccc(F)cc1	.	5	.	.	.
COc1cc(C(=O)Nc2ccc3c(c2)ncn3C)cc(OC)c1OC	-11	12*	52*	-53	37
COc1ccc(/C=N/NC(=O)c2cc3cc(OC)c(OC)cc3[nH]2)cc1	-1	.	16	27	.
CCN(CC)c1ccc(/C=N/NC(=O)c2nnn(-c3nonc3N)c2C(C)C)c(O)c1	89*	2	63*	-6	50*
O=C(C1CCCC1)N1CC2(C1)[C@H](c1ccccc1)[C@H](CO)N2CC1CC1	.	-2	.	.	.
Cc1cccc(NC(=O)/C=C/c2cccs2)n1	2	.	-167	-159	-67
SMILES	HIF activator	CFTR F508del cor	Jurkat NFkB inh	697 NFkB inh	Jurkat NFkB conf
Cc1ccc(NC(=O)c2ccc(Br)o2)c([N+](=O)[O-])c1	.	-3	.	.	.
COc1ccc(/C=C/C(=O)c2cc(F)ccc2OC(=O)c2ccccc2)cc1OC	3	.	58*	-221	61*
COc1cc2c(cc1O)CC[C@@H]1[C@@H]2CC[C@]2(C)[C@@H](O)CC[C@@H]12	1	.	61*	-43	54*
CC(=O)N1CC2(C1)[C@@H](c1ccccc1)[C@@H](CO)N2CC1CCOCC1	.	0	.	.	.
C[C@H](CO)N1C[C@H](C)[C@H](CN(C)Cc2ccccn2)Oc2ncc(C3=CCCCC3)cc2C1=O	.	3	.	.	.
CC(=O)N1CC2(C1)[C@H](c1ccc(-c3cccc(F)c3)cc1)[C@H](CO)N2CC1CCOCC1	.	-3	.	.	.
CCC(=O)Nc1ccc2c(c1)OC[C@@H](C)N(S(=O)(=O)c1cn(C)cn1)C[C@@H](C)[C@H](OC)CN(C)C2=O	.	-3	.	.	.
O=C(Cc1ccc(Cl)cc1)Nc1ccc(-c2cc3ccccc3oc2=O)c(Cl)c1	-1	.	59*	-41	28
Cc1cccc2c(C(=O)N3CCCCC3)cc(-c3ccccc3)nc12	-6	-3	-4	-4	.
NC(=O)c1cc([N+](=O)[O-])ccc1NCc1ccc(C(=O)O)cc1	.	0	-3	-4	.
C[C@@H]1CN([C@H](C)CO)C(=O)c2cc(C#CC3(O)CCCC3)cnc2O[C@H]1CN(C)S(=O)(=O)c1ccccc1	.	-1	.	.	.
Cc1ccnc(NC(=O)c2oc3ccccc3c2C)c1	-1	-1	-168	-188	-116
COCc1cn(CC[C@@H]2CC[C@@H](NC(=O)Nc3ccc(OC)cc3)[C@@H](CO)O2)nn1	.	2	.	.	.
CCCOc1ccccc1C1CC(=O)NC2=C1C(=O)CCC2 (stereo not drawn)	1	.	59*	-54	25
O=[N+]([O-])c1ccccc1/C=C/c1ccc2ccccc2n1	-5	0	-153	-193	-78
O=C1/C(=C/c2ccccn2)COc2ccccc21	-1	-4	-15	0	.
Cc1ccc(C(=O)Nc2nc3ccccc3s2)s1	1	.	-211	-156	-109
CC(C)NC(=O)N1[C@@H](CO)[C@@H](c2ccccc2)C12CN(C(=O)CN(C)C)C2	.	-5	.	.	.
C[C@H](CO)N1C[C@H](C)[C@@H](CN(C)C(=O)Cc2ccccc2)OCCCC[C@H](C)Oc2ccc(NC(=O)C3CCCCC3)cc2C1=O	.	1	.	.	.
COC(=O)c1c(CC[C@@H](CO)NC(=O)N[C@@H](Cc2ccccc2)Cn2cc(-c3ccccc3)nn2)oc(C(=O)N2CCOCC2)c1C(=O)OC	.	0	.	.	.
O=C(Nc1ccccc1N1CCCCC1)c1ccc(-c2ccc(Cl)cc2)o1	0	.	54*	-38	12
CCOc1cccc(-c2nnc3n2N=C(c2cc(OC)ccc2OC)CS3)c1	-1	.	53*	-64	48*
Cn1ncc2c(Nc3ccc(Cl)c(Cl)c3)ncnc21	2	0	-16	-10	.
N#Cc1ccc(-c2ccc3c(c2)[C@@H]2[C@@H](CCN2Cc2ccc4c(c2)OCO4)[C@@H](CO)N3)cc1	.	0	.	.	.
CN(C)C(=O)C[C@@H]1CC[C@@H]2[C@H](COC[C@H](O)CN2S(=O)(=O)c2ccccc2)O1	.	0	.	.	.
SMILES	HIF activator	CFTR F508del cor	Jurkat NFkB inh	697 NFkB inh	Jurkat NFkB conf
COc1ccc(N=Cc2c(O)c3ccccc3n2C(C)=O)cc1	2	-1	-23	-5	.
C[C@@H]1CN([C@H](C)CO)C(=O)c2cc(NC(=O)Cn3cnnn3)ccc2O[C@H]1CN(C)C(=O)Nc1ccc2c(c1)OCO2	.	-1	.	.	.
Cc1cc(/C=N/n2cnnc2)c(C)n1-c1ccc(OCc2ccccc2F)cc1	1	-1	-2	-64	.
CCOC(=O)c1sc(N)c(C(=O)Nc2ccccc2OC)c1C	0	?	71*	-29	18
CCCNC(=O)Nc1ccc2c(c1)C(=O)N(C)C[C@H](OC)[C@H](C)CN(CCC)[C@H](C)CO2	.	-2	.	.	.
O=c1c2ccccc2oc2ccc(NCCCN3CCOCC3)cc12	4	4	-114	-102	.
Cc1ccc2c(c1)N=C(c1ccccc1)CC(C(Cl)Cl)=N2	0	1	-143	-245	.
Cc1ccc(NS(=O)(=O)c2ccc(-c3cnc(C4CC4)o3)cc2)c(C)c1	0	3	54*	-28	61*
Cc1cc(-c2ccc(C(=O)O)s2)cnc1N	1	3	-5	-62	.
